This experiment concerns MV4-11. Put plainly: CellTox Green cytotoxicity fluorescence relative to DMSO vehicle (fold of vehicle RFU); higher = more cell death (loss of membrane integrity), active = 2 or more. On the procedure: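 Paediatric AML cell lines (MV4-11, CMK, Kasumi-1; 4x10^4 cells/well, 96-well) treated with single compounds from the Selleckchem apoptosis library at 0.01, 0.1 and 1 µM. Cytotoxicity was read with CellTox Green (RFU, Ex 485/Em 520) at 24, 48 and 72 h and normalised to the 0.1% DMSO vehicle. Normalised RFU >= 2 was taken as a successful, cell-killing treatment.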

Unmarked numbers belong to inactive results.

As to `C=CCc1cccc(/C=N/NC(=O)CN2CCN(Cc3ccccc3)CC2)c1O`, the “CellTox Green cytotoxicity fluorescence” value was 0.974 (0.01 µM, 24 h); 0.955 (0.01 µM, 48 h); 0.955 (0.01 µM, 72 h); 0.95 (0.1 µM, 24 h); 0.951 (0.1 µM, 48 h); 0.957 (0.1 µM, 72 h). The “CellTox Green cytotoxicity fluorescence” value runs as follows: (1 µM, 24 h) 0.904; (1 µM, 48 h) 1.07; (1 µM, 72 h) 1.31.
`Nc1cccc2c1CN(C1CCC(=O)NC1=O)C2=O` (stereo not given) [Lenalidomide]: the “CellTox Green cytotoxicity fluorescence” value (0.01 µM, 24 h) was 0.939; the “CellTox Green cytotoxicity fluorescence” value (0.01 µM, 48 h) is 0.942; the “CellTox Green cytotoxicity fluorescence” value (0.01 µM, 72 h) was 0.935; the “CellTox Green cytotoxicity fluorescence” value (0.1 µM, 24 h) was 0.943; the “CellTox Green cytotoxicity fluorescence” value (0.1 µM, 48 h) is 0.929; the “CellTox Green cytotoxicity fluorescence” value (0.1 µM, 72 h) is 0.915. The “CellTox Green cytotoxicity fluorescence” value by setting is: (1 µM, 24 h) 0.952; (1 µM, 48 h) 0.958; (1 µM, 72 h) 0.944.
In the case of `CC(=O)N1c2ccc(-c3ccc(C(=O)O)cc3)cc2[C@H](Nc2ccc(Cl)cc2)C[C@@H]1C`, the “CellTox Green cytotoxicity fluorescence” value was 0.931 (0.01 µM, 24 h); 0.997 (0.01 µM, 48 h); 1.17 (0.01 µM, 72 h); 0.975 (0.1 µM, 24 h); 1.43 (0.1 µM, 48 h); 2.03 (active) (0.1 µM, 72 h). Moreover, the “CellTox Green cytotoxicity fluorescence” value is, setting by setting: (1 µM, 24 h) 1.09; (1 µM, 48 h) 1.87; (1 µM, 72 h) 2.28 (active).
As for `CN(C)CCCCC(=O)Nc1ccc(NC(=S)NC(=O)c2ccc(C(C)(C)C)cc2)cc1` [Tenovin-6], the “CellTox Green cytotoxicity fluorescence” value (0.01 µM, 24 h) was 1; the “CellTox Green cytotoxicity fluorescence” value (0.01 µM, 48 h) was 0.993; the “CellTox Green cytotoxicity fluorescence” value (0.01 µM, 72 h) was 0.989; the “CellTox Green cytotoxicity fluorescence” value (0.1 µM, 24 h) was 0.986; the “CellTox Green cytotoxicity fluorescence” value (0.1 µM, 48 h) was 0.964; the “CellTox Green cytotoxicity fluorescence” value (0.1 µM, 72 h) was 0.952. In addition, the “CellTox Green cytotoxicity fluorescence” value was 1.02 (1 µM, 24 h); 1.02 (1 µM, 48 h); 1.05 (1 µM, 72 h).
For the compound `Cc1cccc(CC(=O)N2CCc3c2ccc(-c2cn(C)c4ncnc(N)c24)c3F)n1`, the “CellTox Green cytotoxicity fluorescence” value is 1.04 (0.01 µM, 24 h); 1.04 (0.01 µM, 48 h); 1.06 (0.01 µM, 72 h); 1.02 (0.1 µM, 24 h); 1.01 (0.1 µM, 48 h); 1.02 (0.1 µM, 72 h). The “CellTox Green cytotoxicity fluorescence” value runs as follows: (1 µM, 24 h) 1.03; (1 µM, 48 h) 1.03; (1 µM, 72 h) 1.04.
